Test results from PubChem BioAssay (NCI).
The panel holds about 83,000 compounds, 20% with a hit somewhere; the sample as a whole holds those more often.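 Note: values are percent growth. 100 is the growth of untreated cells, values between 100 and 0 indicate rising inhibition; between -100 and 0 indicates cell death.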 Calls of active or inactive are those of the source. Rule for the calls: active = growth percent below 10; inactive = the rest.

Assays:
Assay in all cases: NCI-60 one-dose screen, 48 h (100 = growth as untreated, 0 = no growth, -100 = all killed)
Conditions in all cases: 10 µM unless noted
NCI-H23 lung = system: NCI-H23 lung
NCI-H226 lung = system: NCI-H226 lung
NCI-H322M lung = system: NCI-H322M lung
HOP-62 NSCLC = system: HOP-62 NSCLC
NCI-H460 lung = system: NCI-H460 lung
HOP-92 NSCLC = system: HOP-92 NSCLC
NCI-H522 lung = system: NCI-H522 lung
A549/ATCC NSCLC = system: A549/ATCC NSCLC
786-0 renal = system: 786-0 renal
COLO 205 colon = system: COLO 205 colon

Measured: growth

N=C(N)c1ccc(-c2ccc(-c3cc(F)cc(F)c3)o2)nc1
inactive: NCI-H23 lung 87.8% | NCI-H226 lung 86.6% | NCI-H322M lung 96.4% | HOP-62 NSCLC 78.4% | NCI-H460 lung 99.4% | HOP-92 NSCLC 59% | NCI-H522 lung 99.1% | A549/ATCC NSCLC 94.8% | 786-0 renal 95.6% | COLO 205 colon 63.4%

OCCNc1nc(Nc2ccc(Cl)c(Cl)c2)nc2ccccc12
inactive: NCI-H23 lung 54.5% | NCI-H226 lung 61.7% | NCI-H322M lung 71% | HOP-62 NSCLC 49.1% | NCI-H460 lung 33.3% | HOP-92 NSCLC 27.4% | NCI-H522 lung 62% | A549/ATCC NSCLC 37% | 786-0 renal 62%
active: COLO 205 colon -21.7%

O=P(O)(c1ccccc1)c1ccccc1I
inactive: NCI-H23 lung 96.4% | NCI-H226 lung 90% | NCI-H322M lung 94.1% | HOP-62 NSCLC 94.8% | NCI-H460 lung 97.2% | HOP-92 NSCLC 83.9% | NCI-H522 lung 80.7% | A549/ATCC NSCLC 71.2% | 786-0 renal 109% | COLO 205 colon 107%

CC(=O)O[C@H]1CC[C@]2(C)[C@H]3CC=C4[C@@H]5[C@H](C)[C@@H](C)CC[C@]5(C(=O)NCCNCCNCCN)CC[C@@]4(C)[C@]3(C)CC[C@H]2C1(C)C
inactive: NCI-H23 lung 94.6% | NCI-H226 lung 90.5% | NCI-H322M lung 87.6% | HOP-62 NSCLC 86.2% | NCI-H460 lung 76.8% | HOP-92 NSCLC 55% | NCI-H522 lung 87.2% | A549/ATCC NSCLC 73.8% | 786-0 renal 84.5% | COLO 205 colon 72.5%

COC(=O)[C@]12CC[C@@H](C)[C@H](C)[C@@H]1C1=CC[C@@H]3[C@@]4(C)C[C@@H](O)[C@H](O)[C@@](C)(CO)C4=CC[C@@]3(C)[C@]1(C)CC2
active: NCI-H23 lung -57.8% | NCI-H226 lung -47.4% | NCI-H322M lung -84.7% | HOP-62 NSCLC -61% | NCI-H460 lung -63.4% | HOP-92 NSCLC -77.6% | NCI-H522 lung -2.22% | A549/ATCC NSCLC -14.1% | 786-0 renal -74.1% | COLO 205 colon -76.7%

COC(=O)[C@]12CC[C@@H](C(=O)/C=C/c3cccnc3)[C@@H]1[C@H]1CC[C@@H]3[C@@]4(C)C/C(=C/c5cccnc5)C(=O)C(C)(C)[C@@H]4CC[C@@]3(C)[C@]1(C)CC2
active: NCI-H23 lung -48.3% | NCI-H226 lung -44.4% | NCI-H322M lung -80.7% | HOP-62 NSCLC -85.6% | NCI-H460 lung -78.4% | HOP-92 NSCLC -79.9% | NCI-H522 lung -59.7% | A549/ATCC NSCLC -9.34% | 786-0 renal -92.3% | COLO 205 colon -45.1%

COc1ccc(/C=C2\N=C(c3ccccc3)N(c3cc(OC)c(OC)cc3C(=O)N3N=C(C)CC3=O)C2=O)cc1
inactive: NCI-H23 lung 102% | NCI-H226 lung 90.1% | NCI-H322M lung 118% | HOP-62 NSCLC 97% | NCI-H460 lung 94.4% | HOP-92 NSCLC 78.2% | NCI-H522 lung 82.6% | A549/ATCC NSCLC 104% | 786-0 renal 98.9% | COLO 205 colon 112%

COc1cccc(-c2nn(-c3ccccc3)cc2-c2ccnc(NCCCNS(=O)(=O)c3ccccc3)c2)c1
inactive: NCI-H23 lung 44.3% | NCI-H226 lung 35.1% | NCI-H322M lung 59.3% | HOP-62 NSCLC 64.3% | NCI-H460 lung 31.8% | HOP-92 NSCLC 18.9% | NCI-H522 lung 31.1% | A549/ATCC NSCLC 35.8% | 786-0 renal 43.2% | COLO 205 colon 17.1%

CC(C)(C)c1nc(-c2ccc(O)c(O)c2)cs1
inactive: NCI-H23 lung 68.8% | NCI-H226 lung 93.7% | NCI-H322M lung 93.2% | HOP-62 NSCLC 66.7% | NCI-H460 lung 33.1% | HOP-92 NSCLC 61.3% | NCI-H522 lung 21% | A549/ATCC NSCLC 55.7% | 786-0 renal 77.5% | COLO 205 colon 92.6%

NC1=NN=C2N(N)C(=O)c3cnn(-c4ccccc4)c3N2c2nc(-c3ccccc3)cc(-c3ccccc3)c21
inactive: NCI-H23 lung 94.1% | NCI-H226 lung 87.4% | NCI-H322M lung 103% | HOP-62 NSCLC 96.8% | NCI-H460 lung 103% | HOP-92 NSCLC 96.7% | NCI-H522 lung 74.9% | A549/ATCC NSCLC 100% | 786-0 renal 104% | COLO 205 colon 116%

O=C(O)c1cccc2c1Cc1cc([N+](=O)[O-])ccc1-2
inactive: NCI-H23 lung 103% | NCI-H226 lung 100% | NCI-H322M lung 109% | HOP-62 NSCLC 105% | NCI-H460 lung 110% | HOP-92 NSCLC 82% | NCI-H522 lung 103% | A549/ATCC NSCLC 107% | 786-0 renal 108% | COLO 205 colon 107%

Cc1oc(-c2ccccc2Cl)cc1C(=O)Nc1ccc(S(N)(=O)=O)cc1
inactive: NCI-H23 lung 96.4% | NCI-H226 lung 96.1% | NCI-H322M lung 102% | HOP-62 NSCLC 105% | NCI-H460 lung 107% | HOP-92 NSCLC 107% | NCI-H522 lung 97.3% | A549/ATCC NSCLC 105% | 786-0 renal 103% | COLO 205 colon 116%

COc1ccc(OC)c(-c2c(C#N)c(-c3ccco3)nc3c2c(-c2ccccc2)nn3-c2ccccc2)c1
inactive: NCI-H23 lung 96.7% | NCI-H226 lung 90.1% | NCI-H322M lung 103% | HOP-62 NSCLC 106% | NCI-H460 lung 101% | HOP-92 NSCLC 78.5% | NCI-H522 lung 81.9% | A549/ATCC NSCLC 94.9% | 786-0 renal 100% | COLO 205 colon 119%
